Measurements published in PubChem BioAssay AID588343 (Broad Institute, 2011).
Among all 1,200 compounds or so, about 650 (54%) were called active. About 5% were inconclusive and are not listed.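 The calls were made as follows: active = signal-lowering curve whose fitted half-maximal concentration is at or below ten times the top valid dose tested; inconclusive = flat curve with 30 to 70% inhibition, or poor fit; inactive = signal increase, flat within 30%, or potency beyond limit.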 So high a share suggests a set chosen from earlier hits. The list is a sample of the results. Measured potencies and affinities stand elsewhere.

assay: inhibitors of LMP1-driven NF-kB reporter, dose response, cell-based, HEK293, luciferase, cherry-pick (AID 588343); settings: HEK293 LMP1 TES2 NF-kB luciferase reporter, 16 h; series mostly up to 35 µM; activity change, negative = inhibition: at the top concentration;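 also: 0% = median of neutral control wells and -100% = MG132 positive control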

Activity change, negative = inhibition, inactive:
N#CCN(N=Nc1ccccc1)c1ccccc1 -1.17%
CCOC(=O)C1CCN(S(=O)(=O)Cc2ccccc2)C1=O (stereo not given) -10.9%
COc1cccc(C2=CC(=O)C[C@H](c3ccc4c(c3)OCO4)C2)c1 15.4%
COc1cc(C2NC(=O)NC(C)=C2C(=O)OC2CCCC(C)C2)cc(Br)c1O (stereo not given) 28%
Cc1cc(N2CCCC2=O)cc(C)c1S(=O)(=O)Nc1c(C)nn(C)c1C -5.41%
N#CC1=C(N)OC2=C(C(=O)CCC2)C12C(=O)N1CCCc3cccc2c31 (stereo not given) -0.45%
O=C1CCc2cc(OCCCCc3nnnn3C3CCCCC3)ccc2N1 -5.16%
CN(C)S(=O)(=O)c1cccc(NC(=O)c2n[nH]c(=O)c3ccccc23)c1 -8.91%
Cc1cc(C)nc(SCC(=O)OCN2C(=O)c3ccccc3C2=O)n1 -6.66%
Cc1cc(N=Cc2c(O)ccc3cc(Br)ccc23)no1 -0.466%
Cc1cc2ccccc2n1CCNC(=O)COc1ccc2ccccc2c1 0.91%
CCOc1ccc(N(C(C)C(=O)N2CCCCCC2)S(C)(=O)=O)cc1 (stereo not given) 0.021%
CCOc1cccc(CNc2nnnn2C)c1 -1.72%
CCOc1ccc(S(=O)(=O)N2CCC(C(=O)NCCc3ccc(S(N)(=O)=O)cc3)CC2)cc1 2%
COc1ccccc1/C=C/C(=O)c1ccc(Cl)cc1 -16.5%
CCn1c(NC(=O)c2ccc(C)cc2)c2ccccc2nc1=O -4.03%
COc1ccc(NC(=O)c2cc3c(CO)cnc(C)c3oc2=Nc2cccc(F)c2)c(OC)c1 -10.8%
Brc1ccc(-c2csc(N3CCCCCC3)n2)cc1 36%
C=CCn1c(SCc2ccc3nonc3c2)nnc1-c1cccs1 -3.5%
COc1cccc(/C=N\NC(=O)c2ccc(C)nc2)c1 7.76%
Oc1ccccc1C=NN=Cc1c(O)ccc2ccccc12 22.8%
COc1cc(C2CC(=O)N3CN(Cc4ccccc4)CSC3=C2C#N)ccc1OCc1ccccc1 (stereo not given) 20.2%
Cc1cc(C)c(S(=O)(=O)N2CCN(C(=O)c3ccccc3OCc3c(C)noc3C)CC2)c(C)c1 17.2%
COc1cc(OC)cc(C(=O)N[C@H](C(=O)OCC(=O)c2ccc(C)c([N+](=O)[O-])c2)C(C)C)c1 -0.232%
COCCn1c(SCC(=O)N2CCc3ccccc32)nc2c(c1=O)SC(C)C2 (stereo not given) -2.61%
COCCNC(=O)C1CCC(CNS(=O)(=O)c2ccccc2)CC1 (stereo not given) 0.853%
COc1ccc(N2C3=[N+](CC2(C)O)c2ccccc2CC3)cc1 (stereo not given) -2.12%
CC(CCc1ccco1)N(C)S(=O)(=O)c1csc(C(N)=O)c1 (stereo not given) 10.6%
CCc1nnc(NC(=O)c2cc(S(=O)(=O)N3CCN(CC)CC3)ccc2Cl)s1 4.28%
Cc1nn(CCCC(=O)Nc2cccnc2Cl)c(C)c1[N+](=O)[O-] 2.82%
Cc1ccc(N2C(=O)c3ccccc3C2Nc2cccnc2)nc1 (stereo not given) -1.05%
COC(=O)C1=NNC(C(=O)OC)C1c1ccccc1 (stereo not given) -3.6%
CCOC(=O)C1=C(C)N(C)C(=O)NC1c1ccccc1OC (stereo not given) 15.3%
CCCN(CC1CC1)c1nc(C)nc(Nc2c(Cl)cc(Cl)cc2Cl)c1Cl 18.1%
CC1CCC(NC(=O)CC2Oc3ccccc3NC2=O)CC1 (stereo not given) -0.482%
